Shown are actives, neighbours in structure and some others; about 4.7% of the full set was active somewhere.
GDH-TPI counter = GDH-TPI coupled enzyme inhibition counter-screen; AID 588335; 360,000 compounds, 1.2% hits; GDH-TPI coupled enzyme counterscreen, NADH absorbance; inhibition, % at 4.8 µM;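 also: 0% = DMSO wells and 100% = wells lacking the enzyme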
RecA intein inh = blocks M. tuberculosis RecA intein splicing | cell-free RecA intein splicing, fluorescence | 290,000 compounds, 0.75% hits | inhibition, % (no concentration beside the values) | P9WHJ3; in the data active = inhibition above about 30%;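 also: 0% = vehicle wells and 100% = reference inhibitor control wells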
DUSP3 inh = inhibitors of human VHR1 phosphatase (DUSP3). P51452. AID 1654. recombinant VHR phosphatase, pNPP absorbance. inhibition, % at 13.3 µM. 290,000 compounds, 0.52% hits; in the data active = inhibition above about 50%
Target sequence (P51452 whole entry, looked up): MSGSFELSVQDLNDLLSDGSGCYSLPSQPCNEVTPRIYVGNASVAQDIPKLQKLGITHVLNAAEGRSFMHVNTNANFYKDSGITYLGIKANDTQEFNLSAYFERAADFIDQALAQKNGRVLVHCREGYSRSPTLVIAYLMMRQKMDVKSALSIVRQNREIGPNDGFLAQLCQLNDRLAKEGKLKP
CCHFV vOTU inh = CCHFV vOTU protease inhibition. inhibition, % at 11.5 µM. Pep-AMC fluorescence. 370,000 compounds, 0.55% hits; also: 0% = vehicle wells with enzyme and 100% = no enzyme wells
FBA Mtb inh = Mtb fructose-bisphosphate aldolase inhibition; purified M. tuberculosis FBA, fluorescence read-out; AID 588726; 360,000 compounds, 2.3% hits; inhibition, % at 1 µM; in the data active = inhibition above about 27%;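 also: 0% = vehicle and 100% = reference inhibitor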
SARS 3CLpro inh = SARS-CoV 3CLpro protease inhibition; 290,000 compounds, 0.14% hits; P0C6X7; AID 1706; inhibition, % at 6 µM; recombinant SARS-CoV 3CLpro, quenched FRET peptide cleavage; in the data active = inhibition above about 12%
* hit, by the source's call; x = not tested or not shown; + = active, no number. Rule as the data show it, unless noted: active = inhibition above about 30%; inactive = the rest.

SMILES	GDH-TPI counter	RecA intein inh	DUSP3 inh	CCHFV vOTU inh	FBA Mtb inh	SARS 3CLpro inh
CCOC(=O)CC(=O)CSc1nc2c(sc(=S)n2-c2ccccc2)c(=O)[nH]1	29.9	-1.1	15.1	7.2	-2.3	4.2
CC(Oc1ccc(Cl)cc1Cl)C(=O)NC1=NN(c2ccccc2)C(=O)C1 (stereo unspecified)	2.6	15.1	20.2	5.0	0.4	2.5
COCCN(CCOC)Cc1c(O)ccc2c3c(c(=O)oc12)CCC3	14.6	-30.3	15.3	-283.3	+	1.0
COc1ccc(/C=C/C(=O)NC(=S)Nc2ccc(C(=O)O)cc2)cc1	50.0*	-1.4	5.1	21.1	-0.6	3.0
CCC(CC)=NNc1ccc(S(N)(=O)=O)cc1[N+](=O)[O-]	7.4	2.0	0.0	2.3	-10.4	-0.3
CCOc1ccccc1CNC(=O)C1CCCN(c2nnc(C)c3c(C)n(-c4ccccc4)nc23)C1 (stereo unspecified)	0.4	-2.3	11.4	-14.5	23.0	-1.9
COc1cc(/C=N/N=C/c2cc(OC)c(O)c(OC)c2)cc(OC)c1O	34.6*	-2.7	-2.7	12.7	-4.4	-5.5
COC(=O)c1sc(NC(=S)NNC(=O)c2c(Br)c(C)nn2C)c(C(=O)OC)c1C	52.6*	5.5	40.0	6.2	-1.3	2.0
CCOc1ccc(CCNC(=O)CN2C(=O)NC3(CCCCC3)C2=O)cc1OCC	4.9	0.5	x	9.1	1.0	x
CCn1c(SCC(=O)N2c3ccccc3CCc3ccccc32)nnc1-c1ccc(OC)cc1	2.2	0.0	55.4*	x	9.1	6.6
CCOC(=O)c1oc2c(CN3CCCCC3C)c(O)ccc2c(=O)c1-c1ccc(OC)c(OC)c1 (stereo unspecified)	14.7	-7.0	-4.0	2.8	2.3	6.8
CCOc1ccc(C(c2nnnn2C(C)(C)C)N2CCN(C(=O)c3ccco3)CC2)cc1 (stereo unspecified)	-1.5	4.4	59.1*	-0.4	-0.3	0.6
NC(=O)c1ccc(-c2ncc(-c3ccccc3)o2)cc1	19.7	-1.0	20.0	-296.3	x	1.4
COc1ccc(NC(=O)CSc2nc3sc4c(c3c(=O)n2-c2ccc(OC)cc2)CCN(C)C4)cc1	35.3*	7.1	29.8	-0.1	1.8	-3.3
CCC(=O)N1N=C2CC(C)(C)OCC2C1c1ccccc1 (stereo unspecified)	9.0	0.4	51.3*	9.0	0.6	4.5
N#CC1=C(N)Oc2n[nH]c(-c3cccs3)c2C1c1ccncc1 (stereo unspecified)	13.4	59.9*	6.9	10.8	-1.4	-0.7
Cc1nn(-c2ccccc2)nc1C(N)=O	-7.5	-0.7	27.1	1.0	13.0	3.9
O=C(N=Nc1c(O)[nH]c2ccccc12)c1cc(-c2cccs2)[nH]n1	35.0*	-1.0	48.2	3.4	-1.8	-9.1
O=C(Nc1ccc2oc(-c3ccccc3)nc2c1)c1cccnc1	14.4	-1.5	20.2	0.3	10.6	-3.9
Cc1nc2c(C)cccn2c(=O)c1NC(=O)c1ccc(Br)o1	32.9*	-2.0	x	-1.1	2.2	x
Cc1ccc(F)c(S(=O)(=O)NC(=O)C2(C)CCN2C(=O)Cc2cccs2)c1 (stereo unspecified)	-8.2	x	x	9.2	-2.2	x
CC(C)CNC(=O)c1c(N)n(Cc2ccco2)c2nc3ccccc3nc12	11.7	-197.3	22.8	-53.6	55.2*	2.1
O=C(NCCC1=CCCCC1)c1coc(=O)c(Br)c1	39.0*	-1.8	23.5	-7.6	14.3	-5.1
O=C1N/C(=C/c2ccco2)C(=O)N1Cc1ccccc1F	33.1*	1.6	-4.8	-7.8	-0.4	2.2
O=C(O)c1ccc(Nc2nc(-c3cccnc3)cs2)cc1O	43.4*	0.3	-17.8	6.3	-2.0	-6.9
SMILES	GDH-TPI counter	RecA intein inh	DUSP3 inh	CCHFV vOTU inh	FBA Mtb inh	SARS 3CLpro inh
COc1ccc(OC)c(C2C(C(C)=O)=C(O)C(=O)N2c2ccc(O)cc2)c1 (stereo unspecified)	23.3	-2.1	13.9	1.8	-1.3	0.3
COc1nc(OC)nc(N2CCC(C(=O)NCc3cccc(OC)c3OC)CC2)n1	x	x	x	-1.3	x	x
Nc1nn2c(-c3ccccc3)cc(=O)[nH]c2c1N=Nc1ccc(Br)cc1	8.7	x	111.2	-9.0	-10.6	-1.8
CCOc1ccc(/C=C(\C)C(=O)c2c(C)cc(C)[nH]c2=O)cc1	45.7*	-3.3	-3.5	15.9	-2.6	-4.1
C/C(=N\Nc1ccc(C(=O)O)cc1)c1ccc(S(=O)(=O)NCc2ccco2)cc1	54.2*	-0.4	12.0	17.2	1.1	4.7
COc1ccc(C(=O)c2oc3ccccc3c2NC(C)=O)cc1	32.9*	-4.5	13.5	-0.2	-0.3	-1.3
CC(C)CNc1oc(-c2ccc(F)cc2)nc1C#N	13.9	0.6	2.4	-28.4	127.9*	-4.1
CCC(=O)N1CCC1(C)C(=O)Nc1ccc(C)c(C)c1 (stereo unspecified)	4.6	x	x	-0.1	-0.6	x
